# Most compounds without a hit are left out; they make up all but 10% or so of the library.
# Luciferase inh = blocks purified firefly luciferase enzyme activity. P08659. purified P. pyralis luciferase, luminescence, biochemical. Potency, µM (top dose mostly 115 µM), hits mostly inhibitors. hit rate 2.5% among 76,000; further: on the % scale 0 is the no-effect control and ±100 the full control effect; nearly all actives have a fitted effect of over 65% in size
#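 FLuc 10nM, D-luciferin 10uM, ATP 10uM, Mg acetate 10mM, Tris acetate pH 7.5, Tween/BSA; cpd qHTS; enzyme added last; CCD luminescence.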
# NPR1 antag = human Npr1 receptor antagonism; P16066; HEK293 hNpr1 GloSensor cGMP, ANP-stimulated luminescence; Potency, µM (series often up to 46.3 µM), for the others: at the top dose activity change, negative = inhibition, actives largely listed as inhibitors; hit rate 1.6% among 76,000; calls by dose curve; further: on the % scale 0 is the no-effect control and ±100 the full control effect; nearly all actives have a fitted effect of over 60% in size
#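 Compound pre-incubated 30 min at room temperature on GloSensor-loaded HEK293 cells stably carrying hNpr1 and the pGS-40F cGMP biosensor. Stimulation uses hNppA at 0.1 nM final; luminescence is taken at baseline and 20 min post-agonist.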
# HEK cytotox = cytotoxic compounds in HEK 293 cells | HEK 293 viability, ATP luminescence (CellTiter-Glo), 48-72 h | Potency, µM (series often up to 115 µM), without a hit: at the highest dose activity change, negative = cytotoxicity, usual class: inhibitors | hit rate 6.6% among 94,000; further: on the % scale 0 is the no-effect control and ±100 the full control effect; nearly all actives have a fitted effect of over 60% in size
#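 CellTiter-Glo luminescence (cellular ATP) was read after 48 or 72 hr of compound exposure at 37 degree Celsius. Cells were HEK 293 plated at 250 cells/well.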
# NIH3T3 tox = kills NIH 3T3 cells; NIH 3T3 viability, CellTiter-Glo ATP luminescence, 48-72 h; hit rate 4.3% among 94,000; Potency, µM (top dose mostly 96.7 µM), inactives show at the top dose activity change, negative = cytotoxicity, hits mostly inhibitors; further: on the % scale 0 is the no-effect control and ±100 the full control effect; nearly all actives have a fitted effect of over 55% in size
#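 Cytotoxicity was measured by CellTiter-Glo ATP luminescence after 48 or 72 h compound exposure at 37 °C. Mouse NIH 3T3 fibroblasts were seeded at 400 cells/well and dosed by 23 nL pin transfer.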
# GPT2 inh = GPT2 alanine aminotransferase inhibition. Recombinant GPT2, coupled pyruvate oxidase/HRP Amplex Red fluorescence. Potency, µM (doses to about 57.7 µM), without a hit: top-dose activity change, negative = inhibition, most hits filed as inhibitors. hit rate 0.25% among 100,000; further: on the % scale 0 is the no-effect control and ±100 the full control effect; nearly all actives have a fitted effect of over 60% in size
#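 Inhibition is scored from Amplex Red fluorescence generated when pyruvate oxidase and HRP act on pyruvate released by GPT2. Reactions contain 10ng/uL enzyme, 250uM a-KG and 2mM L-alanine and run 30 min at room temperature.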
# NPR1 antag cnf = hNpr1 antagonism, confirmation assay; hit rate 76% among 1,400; Potency, µM (top dose mostly 57.6 µM), without a hit: at the top dose activity change, negative = inhibition, actives largely listed as inhibitors; AID 1347044; shares compounds with NPR1 antag; HEK293 hNpr1 cGMP GloSensor luminescence, ANP-stimulated; calls by dose curve; further: nearly all actives have a fitted effect of over 70% in size
# NPR2 antag = selectivity test of Npr1 antagonists against human Npr2 | HEK293 hNpr2 GloSensor cGMP luminescence, CNP-stimulated | AID 1347046 | shares compounds with NPR1 antag | Potency, µM (doses to about 57.6 µM), inactives show at the highest dose activity change, negative = inhibition, actives largely listed as inhibitors | hit rate 67% among 1,400; calls by dose curve; further: nearly all actives have a fitted effect of over 70% in size
# FLuc counter = counter-screen for Npr1 antagonists: firefly luciferase inhibitors | shares compounds with NPR1 antag | purified FLuc enzyme, luminescence, Km substrate | Potency, µM (highest dose often 57.6 µM), without a hit: top-dose activity change, negative = inhibition, hits mostly inhibitors | hit rate 0.7% among 1,400; further: 0% is about no effect
# GloSensor ctrl = counter-screen for Npr1 antagonists: GloSensor control cell line; Potency, µM (highest dose often 57.6 µM), for the others: top-dose activity change, negative = inhibition, usual class: inhibitors; shares compounds with NPR1 antag; hit rate 69% among 1,400; HEK293 GloSensor cGMP, SNP-stimulated, luminescence; AID 1347051; calls by dose curve; further: on the % scale 0 is the no-effect control and ±100 the full control effect; nearly all actives have a fitted effect of over 70% in size
# Active calls of the source: *; i = inactive; ? = inconclusive; . = no result shown; [ ] = remark or other dose. Unless noted, the call rests on the fitted dose curve; in most records, active means well fitted curve in the direction sought with a large enough effect; inconclusive means small, poorly fitted or top-dose-only effect, or another doubt; inactive means no such curve, though single readings can be large; an effect the other way counts as inactive or inconclusive. Potency means the concentration at half of the fitted maximal effect.
SMILES,Luciferase inh,NPR1 antag,HEK cytotox,NIH3T3 tox,GPT2 inh,NPR1 antag cnf,NPR2 antag,FLuc counter,GloSensor ctrl
c1ccc(CN[C@@H]2C[C@@H]3CO[C@H](c4ccccc4)C[C@@H]3C2)cc1,.,.,?,-26%,.,.,.,.,.
O=C(Nc1ccc(F)c(F)c1)c1cc2n(n1)CC(c1ccc(Br)cc1)OC2 (stereo unspecified),i,?,?,?,-6%,24µM*,?,0%,?
COCc1cc(C[C@H]2CNCC[C@H]2CC(=O)NCc2ccc(OC)c(OC)c2)no1,i,1%[70.6 µM],?,?,1%[88.5 µM],.,.,.,.
COc1ccc(C2Cn3nnc(C(=O)N4CCN(C(=O)c5cccc(C)c5)CC4)c3CO2)cc1 (stereo unspecified),i,14µM*,8.9µM*,?,3%,19µM*,22µM*,5%,14µM*
O=C(NC1CCN(c2cc(-c3ccccc3)[nH]n2)CC1)c1cc(F)ccc1Cl,i,-5%,?,?,-18%,.,.,.,.
Cc1ccncc1-c1c(C)nn2c1N(Cc1ccc(C(=O)O)cc1)CCC2,i,-12%[70.6 µM],?,?,i,.,.,.,.
CC(C)NC(=O)C1CCN(c2nccc(Nc3ccccc3Cl)n2)CC1,.,.,?,?,i,.,.,.,.
Cc1ccc(CNC(=O)C2CCN(c3cc(C(F)(F)F)ncn3)CC2)cc1,i,13µM*,?,-24%,-8%,24µM*,22µM*,2%,19µM*
O=C(C1CCCCC1)N1CC[C@H](c2nnc(-c3ccncc3)o2)C1,i,3%[70.6 µM],-5%[172 µM],-13%[138 µM],i,.,.,.,.
O=C(c1ccccc1F)N1CCN(C(=O)c2nnn3c2COC(c2ccc(Cl)cc2)C3)CC1 (stereo unspecified),i,14µM*,?,?,2%,27µM*,?,2%,?
CCc1cc(=O)n(CC(=O)N2CCN(c3ccccc3OC)CC2)c(-c2ccccc2)n1,i,-19%,40µM*,?,i,?,-24%,2%,-3%
COc1ccc(C2(C(=O)N3CCC4(CC3)C(OC)CN4c3cccc(F)c3)CC2)cc1 (stereo unspecified),i,11µM*,45µM*,?,i,?,14µM*,2%,-23%
COc1cccc(S(=O)(=O)N2CCC(N3C(=O)[C@H](OC)[C@@H]3c3ccncc3)CC2)c1,i,4%,-3%,-9%,i,.,.,.,.
Cc1cc(NC(=O)C(C)(C)Oc2nn(CCOc3ccccc3)c3ccccc23)n(C)n1,i,25µM*,?,?,-4%[88.5 µM],35µM*,35µM*,2%[86.2 µM],31µM*
Cc1cc(=O)n(CC(=O)Nc2ccccc2C)c(N2CCc3ccccc3C2)n1,i,?,?,?,i,?,-22%,2%,-27%
O=C(NCCc1ccncc1)c1ccc(-c2nnc3ccc(NC(=O)C4CCC4)cn23)cc1,?,4%,?,i,-5%,.,.,.,.
COc1ccc(-c2noc(-c3ccc(N4CCCOCC4)nc3)n2)cc1,?,?,?,?,i,.,.,.,.
